Four molecules from PubChem BioAssay (EPA / NIEHS) can be followed below.

The source made the active and inactive calls. The calls were made as follows: active = hit-call score of the fitted dose curve at least 0.9, where 1 is the maximum; inactive = score below 0.9.

What all share (settings): mRNA level, 48 h; actives raise or lower the signal
Read-out in test [1]: Cytochrome P450 (CYP2B6), CYP2B6 (gene 1555)
Kind of test: LTEA_HepaRG_CYP2B6: Life Technologies and Expression Analysis (LTEA) Assay for Cytochrome P450 (CYP2B6) using HepaRG (AID 2283481). In short, it runs like this:
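Differentiated human HepaRG cells in serum-free induction medium, dosed in duplicate for 48 h over 8 half-log concentrations topping at 100 uM (0.5% DMSO). CYP2B6 mRNA measured by TaqMan qRT-PCR, normalized to ACTB, GAPDH, POLR2A; bidirectional fit versus DMSO.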

Read-out in test [2]: Cytochrome P450 2C19 (Homo sapiens) (UniProt P33261)
Kind of test: LTEA_HepaRG_CYP2C19: Life Technologies and Expression Analysis (LTEA) Assay for CYP2C19 using HepaRG (AID 2283482). A digest of the protocol:
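Differentiated HepaRG cells in serum-free induction medium exposed 48 h in duplicate, 8 concentrations from 100 uM by half-log steps in 0.5% DMSO. CYP2C19 mRNA measured by TaqMan qRT-PCR, normalized to ACTB, GAPDH, POLR2A. Bidirectional fit versus DMSO.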

Read-out in another test: CYP2C8 (gene 1558)
Kind of test: LTEA_HepaRG_CYP2C8: Life Technologies and Expression Analysis (LTEA) Assay for CYP2C8 using HepaRG (AID 2283483). In short, it runs like this: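 This is a transcriptional endpoint in HepaRG cultures: 48 h exposure, highest concentration 100 uM. CYP2C8 mRNA is quantified by TaqMan qRT-PCR.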

Read-out in the next test: CYP2C9 (gene 1559)
The test can be described thus: LTEA_HepaRG_CYP2C9: Life Technologies and Expression Analysis (LTEA) Assay for CYP2C9 using HepaRG (AID 2283484). In short, it runs like this: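 Eight-point concentration-response (highest 100 uM, half-log dilutions) in HepaRG cells for 48 h; CYP2C9 expression by qRT-PCR normalized to ACTB, GAPDH, POLR2A. Bidirectional fit, DMSO baseline.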

Read-out in another test: CYP2E1 (gene 1571)
The test can be described thus: LTEA_HepaRG_CYP2E1: Life Technologies and Expression Analysis (LTEA) Assay for CYP2E1 using HepaRG (AID 2283485). In short, it runs like this:
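Assay uses 48 h exposure of HepaRG hepatic cells, eight concentrations to 100 uM. Expression of CYP2E1 is quantified by TaqMan qRT-PCR with ACTB, GAPDH and POLR2A normalization; curves fitted in both directions relative to vehicle.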

Read-out in a further test: CYP4A11 (gene 1579)
The test can be described thus: LTEA_HepaRG_CYP4A11: Life Technologies and Expression Analysis (LTEA) Assay for CYP4A11 using HepaRG (AID 2283486). In short, it runs like this:
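Differentiated HepaRG cells, 48 h after plating, exposed in duplicate for 48 h to 8 half-log concentrations up to 100 uM in 0.5% DMSO in serum-free induction medium. CYP4A11 mRNA measured by TaqMan qRT-PCR, normalized to ACTB, GAPDH and POLR2A.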

Read-out in test [3]: Cytochrome P450 3A4 (Homo sapiens) (UniProt P08684)
The test can be described thus: LTEA_HepaRG_CYP3A4: Life Technologies and Expression Analysis (LTEA) Assay for CYP3A4 using HepaRG (AID 2283487). In short, it runs like this: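 Differentiated HepaRG cells, plated 48 h, then dosed 48 h in serum-free induction medium with 0.5% DMSO, 8 half-log concentrations up to 100 uM, duplicate. CYP3A4 mRNA by qRT-PCR, normalized to ACTB/GAPDH/POLR2A; bidirectional fit versus DMSO.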

Read-out in test [4]: DNA damage-inducible transcript 3 (DDIT3), DDIT3 (gene 1649)
The test can be described thus: LTEA_HepaRG_DDIT3: Life Technologies and Expression Analysis (LTEA) Assay for DNA damage-inducible transcript 3 (DDIT3) using HepaRG (AID 2283488). A digest of the protocol: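 Eight-point concentration-response (100 uM highest, half-log dilutions) in HepaRG, 48 h, duplicate wells. Endpoint: qRT-PCR mRNA, normalized (ACTB, GAPDH, POLR2A), bidirectional fitting with DMSO as baseline.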

Read-out in test [5]: Pro-epidermal growth factor (Homo sapiens) (UniProt P01133)
Kind of test: LTEA_HepaRG_EGF: Life Technologies and Expression Analysis (LTEA) Assay for Epidermal growth factor (EGF) using HepaRG (AID 2283489). In short, it runs like this:
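HepaRG cells (~100,000/well, 48 h pre-culture) exposed in duplicate for 48 h in serum-free induction medium to 8 half-log concentrations up to 100 uM in 0.5% DMSO. EGF mRNA by qRT-PCR, normalized to ACTB/GAPDH/POLR2A; bidirectional fit versus DMSO.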

Read-out in test [6]: Early growth response protein 1 (EGR1) transcription factor, EGR1 (gene 1958)
The test can be described thus: LTEA_HepaRG_EGR1: Life Technologies and Expression Analysis (LTEA) Assay for Early growth response protein 1 (EGR1) transcription factor using HepaRG (AID 2283490). In short, it runs like this: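 EGR1 expression change in human HepaRG after 48 h chemical exposure, assessed by housekeeping-normalized qRT-PCR; concentration-response up to 100 uM, fitted in both directions against DMSO controls.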

Read-out in test [7]: Cytochrome P450 3A7 (Homo sapiens) (UniProt P24462)
Kind of test: LTEA_HepaRG_CYP3A7: Life Technologies and Expression Analysis (LTEA) Assay for CYP3A7 using HepaRG (AID 2283492). A digest of the protocol:
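Differentiated HepaRG cells in serum-free induction medium exposed 48 h in duplicate to 8-point half-log series from 100 uM top in 0.5% DMSO. CYP3A7 mRNA by qRT-PCR, normalized to ACTB/GAPDH/POLR2A, bidirectional fit versus DMSO.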

Read-out in test [8]: Fatty Acid-Binding Protein 1 (FABP1), FABP1 (gene 2168)
The test can be described thus: LTEA_HepaRG_FABP1: Life Technologies and Expression Analysis (LTEA) Assay for Fatty Acid-Binding Protein 1 (FABP1) using HepaRG (AID 2283494). A digest of the protocol: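 Values reflect bidirectional concentration-response fitting of FABP1 mRNA change against 0.5% DMSO controls. Human HepaRG cultures received eight half-log doses (top 100 uM) for 48 h; expression quantified by TaqMan qRT-PCR with housekeeping-gene normalization.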

Read-out in test [9]: Cytochrome P450 4A22 (Homo sapiens) (UniProt Q5TCH4)
Kind of test: LTEA_HepaRG_CYP4A22: Life Technologies and Expression Analysis (LTEA) Assay for Cytochrome P450 4A22 (CYP4A22) using HepaRG (AID 2283495). In short, it runs like this: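 Differentiated HepaRG cells in serum-free induction medium exposed 48 h in duplicate to eight half-log concentrations up to 100 uM in 0.5% DMSO. CYP4A22 mRNA quantified by TaqMan qRT-PCR, normalized to ACTB, GAPDH and POLR2A; bidirectional fit versus DMSO.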

Read-out in test [10]: Cytochrome P450 7A1 (Homo sapiens) (UniProt P22680)
Kind of test: LTEA_HepaRG_CYP7A1: Life Technologies and Expression Analysis (LTEA) Assay for Cytochrome P450 7A1 (CYP7A1) using HepaRG (AID 2283496). In short, it runs like this:
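Using 0.5% DMSO as vehicle and baseline, chemicals were tested in duplicate over an 8-point range from 100 uM on HepaRG cells for 48 h; qRT-PCR signals were normalised to ACTB, GAPDH and POLR2A.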

Read-out in test [11]: Glutathione S-Transferase (GSTA2), GSTA2 (gene 2939)
Kind of test: LTEA_HepaRG_GSTA2: Life Technologies and Expression Analysis (LTEA) Assay for Glutathione S-Transferase (GSTA2) using HepaRG (AID 2283497). In short, it runs like this: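 Oxidative-stress marker GSTA2 is quantified by TaqMan qRT-PCR in HepaRG cultures treated 48 h across an eight-point range to 100 uM. Expression is normalized to endogenous controls and compared with 0.5% DMSO vehicle.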

Read-out in test [12]: Glutamate-cysteine ligase catalytic (GCLC), GCLC (gene 2729)
Kind of test: LTEA_HepaRG_GCLC: Life Technologies and Expression Analysis (LTEA) Assay for Glutamate-cysteine ligase catalytic (GCLC) using HepaRG (AID 2283498). A digest of the protocol:
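Oxidative-stress marker GCLC is measured as mRNA change in human HepaRG liver cells after 48 h chemical treatment in 0.5% DMSO, eight concentrations from 100 uM. Activity is fitted bidirectionally against vehicle.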

Read-out in test [13]: growth arrest and DNA damage 45 (GADD45G), GADD45G (gene 10912)
The test can be described thus: LTEA_HepaRG_GADD45G: Life Technologies and Expression Analysis (LTEA) Assay for growth arrest and DNA damage 45 (GADD45G) using HepaRG (AID 2283499). In short, it runs like this:
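Differentiated human HepaRG cells, 48 h post-plating, exposed 48 h in serum-free induction medium to 8 half-log concentrations (top 100 uM, 0.5% DMSO) in duplicate. GADD45G mRNA measured by Fluidigm TaqMan qRT-PCR, normalized to ACTB, GAPDH, POLR2A; bidirectional fit versus DMSO.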

Read-out in test [14]: Glutamate-cysteine ligase regulatory (GCLM), GCLM (gene 2730)
The test can be described thus: LTEA_HepaRG_GCLM: Life Technologies and Expression Analysis (LTEA) Assay for Glutamate-cysteine ligase regulatory (GCLM) using HepaRG (AID 2283500). A digest of the protocol: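 In this multiplexed HepaRG gene-expression assay, GCLM mRNA change after 48 h treatment (8 concentrations, max 100 uM) was scored against DMSO by bidirectional curve fitting.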

Read-out in test [15]: Ezrin (EZR), EZR (gene 7430)
The test can be described thus: LTEA_HepaRG_EZR: Life Technologies and Expression Analysis (LTEA) Assay for Ezrin (EZR) using HepaRG (AID 2283491). A digest of the protocol:
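EZR transcript levels came from Fluidigm qRT-PCR and were normalized to three housekeeping genes after 48 h chemical exposure of HepaRG cells. Dosing used an 8-point half-log series with a 100 uM top concentration in 0.5% DMSO, tested in duplicate; both directions were fitted versus vehicle.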

Chain of Cytochrome P450 3A7 (Homo sapiens) (P24462 whole entry, looked up): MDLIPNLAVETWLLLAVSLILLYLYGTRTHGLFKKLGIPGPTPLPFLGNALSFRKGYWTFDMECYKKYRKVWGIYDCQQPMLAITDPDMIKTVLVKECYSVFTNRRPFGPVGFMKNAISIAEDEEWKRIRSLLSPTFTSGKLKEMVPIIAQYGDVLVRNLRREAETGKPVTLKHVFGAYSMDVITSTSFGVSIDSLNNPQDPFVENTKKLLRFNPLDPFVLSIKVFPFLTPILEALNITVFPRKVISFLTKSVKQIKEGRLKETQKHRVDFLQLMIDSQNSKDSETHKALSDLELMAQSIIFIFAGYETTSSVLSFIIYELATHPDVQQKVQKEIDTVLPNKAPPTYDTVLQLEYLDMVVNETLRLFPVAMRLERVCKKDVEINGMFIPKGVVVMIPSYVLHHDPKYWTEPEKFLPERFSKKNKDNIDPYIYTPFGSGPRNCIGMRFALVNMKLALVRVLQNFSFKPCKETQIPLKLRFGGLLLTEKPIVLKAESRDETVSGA
Chain of Cytochrome P450 3A4 (Homo sapiens) (P08684 whole entry, looked up): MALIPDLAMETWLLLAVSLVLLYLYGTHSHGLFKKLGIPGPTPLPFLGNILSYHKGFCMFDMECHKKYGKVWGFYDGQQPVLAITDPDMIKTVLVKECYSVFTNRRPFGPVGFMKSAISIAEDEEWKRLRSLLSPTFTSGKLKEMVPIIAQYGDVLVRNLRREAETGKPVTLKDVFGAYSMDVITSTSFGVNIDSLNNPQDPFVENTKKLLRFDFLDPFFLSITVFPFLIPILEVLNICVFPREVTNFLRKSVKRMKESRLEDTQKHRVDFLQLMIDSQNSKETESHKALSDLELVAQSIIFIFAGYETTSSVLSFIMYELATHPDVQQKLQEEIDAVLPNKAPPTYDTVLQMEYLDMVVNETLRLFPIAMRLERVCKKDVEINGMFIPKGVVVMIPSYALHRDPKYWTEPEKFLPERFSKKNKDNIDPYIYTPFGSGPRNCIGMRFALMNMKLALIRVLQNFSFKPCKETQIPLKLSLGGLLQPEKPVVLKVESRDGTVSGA
Chain of Cytochrome P450 2C19 (Homo sapiens) (P33261 whole entry, looked up): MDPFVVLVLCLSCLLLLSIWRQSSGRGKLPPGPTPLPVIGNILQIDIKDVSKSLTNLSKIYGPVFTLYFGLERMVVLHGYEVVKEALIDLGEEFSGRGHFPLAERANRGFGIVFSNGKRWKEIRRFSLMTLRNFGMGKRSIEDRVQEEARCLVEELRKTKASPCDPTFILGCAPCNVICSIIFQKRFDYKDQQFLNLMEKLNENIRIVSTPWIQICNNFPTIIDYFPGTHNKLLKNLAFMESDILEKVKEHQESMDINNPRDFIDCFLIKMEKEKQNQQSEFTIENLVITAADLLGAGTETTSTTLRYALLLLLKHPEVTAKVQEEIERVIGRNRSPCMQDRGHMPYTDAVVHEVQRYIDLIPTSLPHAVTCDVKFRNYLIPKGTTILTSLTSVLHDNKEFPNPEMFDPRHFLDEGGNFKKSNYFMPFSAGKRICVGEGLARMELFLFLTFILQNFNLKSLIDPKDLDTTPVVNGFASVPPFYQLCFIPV

Regarding `OCCCl`, in test [1], the AC50 is 50 µM (active). Besides, the molecule was called inactive (in test [2]; in the test with CYP2C8 (gene 1558); with CYP2C9 (gene 1559); with CYP2E1 (gene 1571); with CYP4A11 (gene 1579); in [3]). The call in [4], in test [5], in test [6], in test [7], in test [8] and in [9] was inactive. The molecule was called inactive in test [10], in [11], in [12], in test [13] and in test [14].
Regarding `Nc1ccc(N=Nc2ccccc2)cc1`, the half-maximal activity concentration (AC50) in test [1] was 13.1 µM (active); in test [2], 14.4 µM (active); in the test with CYP2C8 (gene 1558), 17.3 µM (active); in the test with CYP2C9 (gene 1559), 14.7 µM (active); with CYP2E1 (gene 1571) it was 23.7 µM (active); with CYP4A11 (gene 1579), 13.3 µM (active). The half-maximal activity concentration (AC50) in [4] is 32.4 µM (active); in test [6], 29.4 µM (active); in [8] it was 21.4 µM (active); in test [9], 13.3 µM (active); in [10] it was 16.4 µM (active); in [11], 15.1 µM (active). For the same molecule, the values for the concentration at half-maximal activity (AC50) in [12] and in test [13] were 7.79 µM (active) and 15.6 µM (active), respectively. For the same molecule, the molecule was called inactive in test [5] and in [15].
On to `CCCCCCCCOC(=O)c1ccc(C(=O)OCCCCCCCC)c(C(=O)OCCCCCCCC)c1`, for which the concentration at half-maximal activity (AC50) in test [1] was 22.4 µM (active). In addition, the result (in test [2]; with CYP2C8 (gene 1558); with CYP2C9 (gene 1559); with CYP2E1 (gene 1571); with CYP4A11 (gene 1579); in test [3]) was inactive. Also, the result in test [4], in [5], in test [6], in test [7], in test [8] and in [9] was inactive. For the same molecule, the outcome in test [10], in test [11], in [12] and in [13] was inactive.
Regarding `CC(C)(C)C(O)(CCc1ccc(Cl)cc1)Cn1cncn1` (centres undefined), the AC50 was 91.4 µM (active) in test [1]; 12.1 µM (active) in test [2]; 11.4 µM (active) with CYP2C8 (gene 1558); 85.9 µM (active) with CYP2C9 (gene 1559); 50 µM (active) in the test with CYP2E1 (gene 1571); 55.2 µM (active) with CYP4A11 (gene 1579). Further, the AC50 in [3] is 2.86 µM (active); in test [6], 90.1 µM (active); in test [7], 2.43 µM (active); in test [8], 11.5 µM (active); in test [9] it was 57 µM (active); in test [10] it was 50 µM (active). The half-maximal activity concentration (AC50) in test [11] is 76.4 µM (active); in test [13] it was 50 µM (active); in test [14] it was 50 µM (active). Besides, the molecule was classed as inactive in test [5], in test [15] and in test [12].
